This is a sample that favours compounds with a hit; in the whole collection about 2.4% have one here.
D2 PAM-1: HTS Assay for Positive Allosteric Modulators of the Human D2 Dopamine Receptor: Primary Screen for Potentiators | D(2) dopamine receptor (Homo sapiens), P14416 | HEK293 T-REx D2, calcium flux, EC20 dopamine potentiation | potentiation, % at 10 µM | 0.34% of 340,000 active | AID 485347, 2010;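 active means potentiation over 3 SD above the plate norm, cut at about 30% in these data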; further: 0% is about no effect
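Tetracycline-induced Hek293 Trex D2 cells, force-coupled to calcium, loaded with no-wash calcium dye. Compound added with 180 s kinetic read for agonism, then EC20 dopamine and a further 180 s read for potentiation.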
D2 ag-1: Beta-Arrestin HTS for Positive Allosteric Modulators of the Human D2 Dopamine Receptor: Agonists; activation, % (test concentration not listed); AID 624465, 2012; 0.084% of 360,000 active; DiscoveRx PathHunter D2 beta-arrestin, luminescence, 90 min; 100% = 57 uM dopamine signal; in the data active means activation above about 40%; inconclusive means between about 15% and that limit
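Agonist mode: compounds alone added to overnight-plated D2 PathHunter cells for 90 min at 37 C, with 57 uM final dopamine (EC100) defining full response. Beta-arrestin recruitment detected by chemiluminescent reagent, read after 1 h at ambient temperature.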
D2 PAM-2: Beta-Arrestin HTS for Positive Allosteric Modulators of the Human D2 Dopamine Receptor: Potentiators; 0.23% of 360,000 active; potentiation, % (test concentration not listed); AID 624464, 2012; DiscoveRx D2 beta-arrestin cells, luminescence, 90 min; 100% = 57 uM dopamine signal; D(2) dopamine receptor (Homo sapiens), P14416; in the data active means potentiation above about 50%; inconclusive means mostly about 30% to 49%
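D2 cells co-treated with compound plus 50 nM dopamine (EC20) for 90 min at 37 deg C to detect potentiation. Beta-arrestin recruitment was read as enzyme-fragment luminescence after 1 h at ambient temperature. Full response was set by 57 uM dopamine.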
D2 ag-2: HTS Assay for Allosteric Agonists of the Human D2 Dopamine Receptor: Primary Screen for Agonists. D(2) dopamine receptor (Homo sapiens), P14416. HEK293 T-REx D2 cells, calcium flux agonist mode. activation, % at 2 µM. 0.53% of 340,000 active. AID 485358, 2010;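 active means activation over 3 SD above normal in the single-dose calcium agonist read, cut at about 30% in these data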; further: 0% is about no effect
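Tetracycline-induced HEK293 Trex cells with D2 receptor force-coupled to calcium signaling, plated overnight at 30 C and loaded with no-wash calcium dye. Calcium flux read kinetically for 180 s after compound addition; responses flag agonists.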
D2 antagonist: HTS Assay for Allosteric Antagonists of the Human D2 Dopamine Receptor: Primary Screen for Antagonists | D(2) dopamine receptor (Homo sapiens), P14416 | HEK293 TREx D2 cells, calcium flux, dopamine EC80 | inhibition, % at 10 µM | 2% of 340,000 active | AID 485344, 2010; in the data active means inhibition above about 30%; inactive means below that, where a call was filed; further: 0% is about no effect
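In this primary screen, negative modulation is detected by tracking calcium flux after an EC80 dopamine challenge in inducible HEK293 T-REx D2 cells preexposed to test compound for 180 s.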
D3 arrestin ag: qHTS of D3 Dopamine Receptor Agonist: D3 Dopamine Receptor B-arrestin Agonist Confirmatory Assay; shares compounds with D2 ag-2; DiscoveRx D3 beta-arrestin cells, luminescence, 90 min; AID 720506, 2013; Potency, µM (highest dose often 76.9 µM), inactives show at the highest dose activation, actives largely listed as activators; 4% of 2,300 active;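 further: potency means the concentration at half of the fitted maximal effect; 100% = dopamine control response; nearly all actives have a fitted effect of over 70% in size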
Target sequence (P35462 whole entry, looked up): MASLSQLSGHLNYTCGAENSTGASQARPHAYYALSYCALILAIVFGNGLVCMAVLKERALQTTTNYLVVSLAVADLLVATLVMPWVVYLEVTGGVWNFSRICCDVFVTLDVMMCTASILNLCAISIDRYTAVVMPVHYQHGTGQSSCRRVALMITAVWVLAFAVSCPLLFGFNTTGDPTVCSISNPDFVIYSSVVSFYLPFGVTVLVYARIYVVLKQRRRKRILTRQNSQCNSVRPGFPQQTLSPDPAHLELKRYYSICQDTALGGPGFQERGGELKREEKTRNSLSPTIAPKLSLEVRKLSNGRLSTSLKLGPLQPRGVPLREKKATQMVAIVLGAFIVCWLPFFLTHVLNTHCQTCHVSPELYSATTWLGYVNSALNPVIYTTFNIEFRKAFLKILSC
D2 ag-3: qHTS of D3 Dopamine Receptor Agonist: D2 Dopamine Receptor B-arrestin Agonist Counterscreen | shares compounds with D2 ag-2 | DiscoveRx PathHunter D2 beta-arrestin, luminescence, 90 min; response scale: percent relative to full dopamine signal | Potency, µM (doses to about 76.9 µM), inactives show top-dose activation, most hits filed as activators | 5.9% of 2,300 active | AID 720507, 2013; further: potency means the concentration at half of the fitted maximal effect; % of control where 0% means no effect; nearly all actives have a fitted effect of over 70% in size
* hit, by the source's call; ? = inconclusive; · = not tested or not shown. Unless noted, the call rests on the fitted dose curve; in most records, active means well fitted activation curve with a large enough effect; inconclusive means small, poorly fitted or top-dose-only effect; inactive means flat fitted curve, though single readings scatter.

SMILES	D2 PAM-1	D2 ag-1	D2 PAM-2	D2 ag-2	D2 antagonist	D3 arrestin ag	D2 ag-3
CS(=O)(=O)Nc1ccccc1C(=O)Nc1cc(Cl)cc(Cl)c1	3	-2	-6	7	-1	19%	23%
Cc1cc(N2CCOCC2)nc(N)n1	-9	-2	-3	41*	26	-3%	-3%
Cc1cc(N/N=C/c2ccccc2[N+](=O)[O-])nc(-n2nc(C)cc2C)n1	-15	-6	0	34*	-10	-6%	-3%
CCOc1ccc(C(=O)N/N=C(\c2ccccc2)c2ccccn2)cc1	5	-4	-28	-1	21	-23%	-11%
CC1(C)C(C=C(Cl)Cl)C1C(=O)N1CCN(Cc2ccccc2)CC1 (centres undefined)	-23	?	?	70*	78*	?	18µM*
CCOC(=O)[C@H]1[C@H]2COc3ccc(Br)cc3[C@@H]2N2C(=O)CN(Cc3ccco3)C(=O)[C@@]12C	12	2	2	1	-7	-4%	-3%
CCCCN(Cc1cc2ccccc2[nH]c1=O)C(=O)c1cccc(Cl)c1	-4	·	·	0	·	·	·
O=C(NNS(=O)(=O)c1ccccc1[N+](=O)[O-])c1cccc(Cl)c1	-19	-1	9	51*	-23	-4%	1%
CCOc1ccc(NC(=O)Cn2cnc3c(oc4ccccc43)c2=O)cc1	-15	·	·	-1	·	·	·
COc1ccc(-n2c(=O)c3sc4ccccc4c3n(CC(=O)N3CCCC3)c2=O)cc1	-13	·	·	0	·	·	·
COc1ccc(C)cc1NC(=O)CCN1CCN(c2ccccc2)CC1	-25	?	-13	79*	82*	?	?
O=C(CCN1CCN(c2ccccc2)CC1)N/N=C/c1ccccc1O	-23	7	-11	79*	91*	-22%	?
CC(=O)c1sc(NC(=O)c2oc3ccc(F)cc3c2C)nc1C	9	3	-5	0	-4	·	·
O=S(=O)(c1ccc(OCC(O)CN2CCN(c3ccccc3O)CC2)cc1)N1CCOCC1 (centres undefined)	-24	?	1	71*	69*	?	28µM*
C=CCN1C2CCCC1CC(NC(=S)Nc1ccc(Cl)cc1)C2 (centres undefined)	·	0	-17	·	·	·	·
COC(=O)c1ccc(NC(=O)CN2CCN(c3ccccn3)CC2)cc1	-22	46*	13	64*	68*	-3%	?
CN(Cc1ccccc1)S(=O)(=O)c1nnc(NC(=O)c2ccccc2Cl)s1	2	·	·	0	·	·	·
O=[N+]([O-])c1ccccc1CN1CCN(c2ncccn2)CC1	-3	9	-4	47*	4	2%	10%
COc1cc(OC)c(NC(=O)CN2CCCN(Cc3ccccc3C)S2(=O)=O)cc1Cl	2	·	·	1	·	·	·
Oc1ccc(Cl)cc1C=Nc1ccccc1Br	1	-4	-5	1	18	·	·
Cc1ccc(-c2nnc(Nc3ccc(OCC(N)=O)cc3)c3ccccc23)cc1S(=O)(=O)N(C)C	7	·	·	-2	·	·	·
COc1cc2c(cc1OC)-c1nnnn1C(C)(C)C2	-1	1	-5	0	-1	·	·
CC(C)N1CCN(Cc2ccsc2)CC1CCO (centres undefined)	-22	-4	-7	44*	44*	-10%	-2%
CCOc1ccc(CCNC(=O)c2cccc(-n3c(C)nc4cccnc43)c2C)cc1	-6	·	·	0	·	·	·
O=C1/C(=C/c2cccc(Cl)c2)SC(=S)N1CCC(=O)N1CCCCC1CCO (centres undefined)	-13	6	-11	1	17	·	·
SMILES	D2 PAM-1	D2 ag-1	D2 PAM-2	D2 ag-2	D2 antagonist	D3 arrestin ag	D2 ag-3
COc1ccc(N(CC(C)C)S(=O)(=O)c2nnc(NC(=O)c3cccs3)s2)cc1	0	·	·	2	·	·	·
Cc1ccc(-c2ccc(=O)n(CC(=O)NCCc3ccccc3)n2)cc1	-14	·	·	1	·	·	·
COc1cc(C)ccc1OCCSc1nc2ccc(NC(=O)c3ccco3)cc2s1	-9	·	·	-1	·	·	·
CCCCCCn1ccc(=N)cc1	-1	-4	-7	-1	36*	·	·
CCN(CC)CCCN=C1N[C@@H](c2ccccc2)C(C(=O)OC)=C(C)N1CC	-25	-2	-6	77*	12	-3%	-3%
COc1ccccc1-c1nnc(C2CCN(C(=O)c3cccc(Cl)c3)CC2)o1	14	·	·	1	·	·	·
CC(=O)c1ccc(NC(=O)C(C)n2nc(-c3ccccc3)ccc2=O)cc1 (centres undefined)	-4	·	·	0	·	·	·
COc1ccccc1C(=O)N(Cc1nc(-c2ccc(Cl)cc2)no1)C(C)C	-17	3	-3	51*	-5	-1%	19%
Cc1ccc(NC(=O)c2nc(S(=O)(=O)Cc3ccccc3C)ncc2Cl)cc1C	-2	-6	-12	0	34*	-19%	-10%
O=c1cc(CN2CCN(c3ccc(O)cc3)CC2)nc2scc(-c3ccccc3)n12	-7	10	-1	28	8	35µM*	18%
O=C(CCCn1c(=O)[nH]c2ccccc2c1=O)NC1CCCCCC1	5	4	-2	0	2	·	·
Cc1[nH]n(-c2ccccc2)c(=O)c1C1(C(F)(F)F)C(=O)N(c2ccc(F)cc2)C2=C1C(=O)CC(C)(C)C2 (centres undefined)	-10	1	-15	5	11	12%	-6%
Cc1ccc(CN(C(=O)COc2ccccc2[N+](=O)[O-])c2ccccn2)cc1	-27	·	·	·	·	·	·
CCCCCOC(=O)CSc1ncnc2c1sc1nc(N3CCOCC3)c3c(c12)CCCC3	6	·	·	·	·	·	·
CN(C)c1ccc(CNC(=O)C2Cc3c(-c4ccccc4Oc4ccccc4)ccnc3O2)cc1 (centres undefined)	·	-1	-8	·	·	·	·
Cc1cc(C(C)(C)C)c(O)c(C)c1CC1=NCCN1	-30	9	-17	72*	64*	3%	14%
COc1cc(OC)cc(-n2c(=O)c3ccccc3n(CC(=O)NCCc3ccc(OC)c(OC)c3)c2=O)c1	-8	·	·	-1	·	·	·
